Here are results for four compounds from PubChem BioAssay (NCATS).

Molecules are shown by their SMILES. Inconclusive results are not listed. The source made the active and inactive calls. Unless noted, the call rests on the fitted dose curve; in most records, active means well fitted curve in the direction sought with a large enough effect; inconclusive means small, poorly fitted or top-dose-only effect, or another doubt; inactive means no such curve, though single readings can be large; an effect the other way counts as inactive or inconclusive.

The nature of assay [1]: qHTS Assay for Identifying Gametocytocidal Compounds (AID 743244).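 Further: on the % scale 0 is the no-effect control and ±100 the full control effect; actives lower the fluorescent signal which means gametocytes are killed.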 To be noted: P. falciparum 3D7 stage III-V gametocytes, alamarBlue, 72 h; max response: stronger effect = lower value. Put shortly:
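In this qHTS viability screen, late-stage 3D7 gametocytes are incubated with compound for 72 h, then with alamarBlue for 24 h; reduced resorufin fluorescence marks killing.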

Assay [2] is described as follows: P-glycoprotein substrates identified in KB-8-5-11 adenocarcinoma cell line, qHTS therapeutic library screen (AID 1346987). Further: potency means the concentration at half of the fitted maximal effect; nearly all actives have a fitted effect of over 65% in size. Put shortly:
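In this qHTS, P-gp-rich KB-8-5-11 cells received library compounds across a concentration range. Viability was quantified by luminescence after 72 h at 37 degree C.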

Assay [3] in a line: Primary qHTS for inhibitors of SARS-S pseudo-typed particle cell entry (AID 1479145; calls by dose curve; further: nearly all actives have a fitted effect of over 45% in size).
A short description of assay [4]: Primary qHTS for Huh7 cytotoxicity: counterscreen for inhibitors of MERS-S pseudotyped particle cell entry (AID 1479147; calls by dose curve; further: on the % scale 0 is the no-effect control and ±100 the full control effect). Particulars: outcome: dose series up to 57.1 µM unless noted.
Assay [5] is described as follows: Primary qHTS for inhibitors of MERS-S pseudo-typed particle cell entry (AID 1479149; calls by dose curve; further: nearly all actives have a fitted effect of over 60% in size).
A short description of assay [6]: Primary qHTS for Vero E6 cytotoxicity: counterscreen for inhibitors of SARS-S pseudo-typed particle cell entry (AID 1479150; calls by dose curve). To be noted: outcome: dose series up to 57.1 µM unless noted.
Assay [7] can be described thus: Cytotoxicity counterscreen for inhibitors of SARS-CoV-2 cell entry (AID 1645845; calls by dose curve; further: nearly all actives have a fitted effect of over 50% in size). Put shortly: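 ATP-content luminescence (ATPLite 1step, 15 min RT) read after 48 h compound exposure of Expi293F cells stably expressing human ACE2; normalized to cells-only wells and media-only wells.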
Assay [8] in a line: Primary qHTS to identify inhibitors of SARS-CoV-2 cell entry (AID 1645846; calls by dose curve; further: nearly all actives have a fitted effect of over 45% in size). Particulars: activity change, negative = inhibition: at 57.1 µM (top of the series) unless noted. Put shortly:
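Data are normalized to wells receiving SARS-CoV-2-S pseudoparticles and those given bald particles. Entry signal was luciferase luminescence in stable hACE2 Expi293F cells, 48 hr post-infection, after 1 hr compound pretreatment.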

Assay [9] deals with Glutathione peroxidase 1 (Homo sapiens) (UniProt P07203). Nature of the assay: Primary qHTS Assay for Inhibitors of Recombinant Selenoprotein Glutathione Peroxidase 1 (GPX1) (AID 1845191). Further: nearly all actives have a fitted effect of over 65% in size. Put shortly: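 NADPH consumption tracked by fluorescence at 340/450 nm between t=0 and t=15 min, room temperature. Final mix: 10 nM GPX1, 100 nM glutathione reductase, 1 mM GSH, 0.5 mM NADPH, 0.5 mM cumene hydroperoxide, 0.01% BSA; 30 min compound–enzyme preincubation.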
Glutathione peroxidase 1 (Homo sapiens), sequence (P07203 whole entry, looked up): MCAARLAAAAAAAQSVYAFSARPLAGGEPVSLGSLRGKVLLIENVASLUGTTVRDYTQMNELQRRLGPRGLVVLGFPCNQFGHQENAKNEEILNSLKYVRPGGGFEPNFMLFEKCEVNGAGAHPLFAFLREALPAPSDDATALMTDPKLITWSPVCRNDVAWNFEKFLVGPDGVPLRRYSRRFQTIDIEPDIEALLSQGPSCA

Assay [10] has as its target Phospholipid hydroperoxide glutathione peroxidase GPX4 (Homo sapiens) (UniProt P36969). The assay can be described thus: Primary qHTS Assay for Inhibitors of Recombinant Selenoprotein Glutathione Peroxidase 4 (GPX4) (AID 1845192). Further: nearly all actives have a fitted effect of over 65% in size. Put shortly: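 NADPH consumption followed by fluorescence at 340/450 nm, t=0 and after 15 min at room temperature. Reaction started with cumene hydroperoxide (0.5 mM final) after 30 min compound–GPX4 preincubation; final 200 nM GPX4, 100 nM GR, 1 mM GSH, 0.5 mM NADPH.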

Assay [11] is described as follows: qHTS for Inhibitors of the Functional Ribonucleoprotein Complex (vRNP) of Lassa (LASV) Arenavirus: LASV Primary Screen - GLuc reporter signal (AID 1347082; calls by dose curve; tested in HEK293 reporter line; further: nearly all actives have a fitted effect of over 60% in size; further: potency means the concentration at half of the fitted maximal effect; on activity change, negative = inhibition: on the % scale 0 is the no-effect control and ±100 the full control effect).
In assay [12] the target is Alpha-galactosidase (Coffea arabica) (UniProt Q42656). Nature of the assay: Counterscreen for Glucocerebrosidase Inhibitors: qHTS Assay for Coffee Bean alpha-Galactosidase at pH 4.5 (AID 957).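 Further: plate controls were enzyme alone for no effect and no enzyme for full effect.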 Put shortly: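 Fluorogenic read-out: 4-methylumbelliferone at Ex 365/Em 440 nm after NaOH/glycine stop (pH 10). Enzyme 2 nM, 4-MU-alpha-galactoside 80 uM, citrate buffer pH 4.5, 20 min RT; normalized to no-enzyme and enzyme controls.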
Alpha-galactosidase (Coffea arabica), sequence (Q42656 whole entry, looked up): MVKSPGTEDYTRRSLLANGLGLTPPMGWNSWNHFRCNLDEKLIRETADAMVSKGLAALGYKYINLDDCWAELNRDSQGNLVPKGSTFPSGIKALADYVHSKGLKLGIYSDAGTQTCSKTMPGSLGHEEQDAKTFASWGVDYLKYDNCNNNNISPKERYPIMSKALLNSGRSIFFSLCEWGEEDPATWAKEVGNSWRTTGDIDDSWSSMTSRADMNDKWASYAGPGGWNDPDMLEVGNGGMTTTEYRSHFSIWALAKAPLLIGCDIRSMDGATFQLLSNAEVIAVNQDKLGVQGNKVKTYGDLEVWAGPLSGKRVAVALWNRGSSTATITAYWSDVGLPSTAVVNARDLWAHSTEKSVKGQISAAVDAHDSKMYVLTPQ

For assay [13] the target is unchanged. Nature of the assay: Counterscreen for Glucocerebrosidase Inhibitors: qHTS Assay for Coffee Bean alpha-Galactosidase at pH 5.9 (AID 998).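 Further: plate controls were uninhibited enzyme for no effect and no-enzyme basal signal for full effect.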 Put shortly:
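Fluorogenic 4-MU substrate hydrolysis, 80 uM substrate and 2 nM coffee bean alpha-galactosidase, pH 5.9 citrate buffer, 20 min at room temperature, then NaOH/glycine stop. Titration 0.7 nM–77 uM, normalized to no-enzyme and enzyme controls, AC50 via Hill equation.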

Assay [14] can be described thus: High Content Imaging Cell-Based qHTS for Inhibitors of the mTORC1 Signaling Pathway in MEF (Tsc2-/-, p53-/-) Cells (AID 2666).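 Further: percent of cells scored positive for phospho-rpS6 Ser235/236 immunostaining by imaging.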 Put shortly:
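Tsc2-/-, p53-/- MEFs (empty-vector stable) grown in DMEM + 10% FBS were exposed to compounds for 24 hrs at 37 degree Celsius, fixed, and stained with Alexa-488 anti-phospho-rpS6 Ser235/236 plus Hoechst. Imaging gave the percentage of positive cells per well.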

A short description of assay [15]: Validation screen for inhibitors of Lassa infection (AID 463096; calls by dose curve; further: on the % scale 0 is the no-effect control and ±100 the full control effect).
The target of assay [16] is M-phase phosphoprotein 8 (Homo sapiens) (UniProt Q99549). Nature of the assay: qHTS Validation Assay for Inhibitors for MPP8 Chromodomain Interactions with Methylated Histone Tails (AID 488949).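 Further: AlphaScreen signal from MPP8 chromodomain bound to biotinylated H3K9me3 peptide; top concentration of the series differs between compounds; on the % scale 0 is the no-effect control and ±100 the full control effect; nearly all actives have a fitted effect of over 55% in size.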 Put shortly:
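Disruption of the preformed MPP8–trimethyl-H3K9 peptide complex (both 50 nM, 30 min, RT) is measured after 30 min compound exposure, using AlphaScreen proximity beads; aurintricarboxylic acid titration serves as plate control.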

Assay [17] has as its target Ubiquitin carboxyl-terminal hydrolase 1 (Homo sapiens) (UniProt O94782). Nature of the assay: Inhibitors of USP1/UAF1: Pilot qHTS (AID 504865).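 Further: rhodamine fluorescence freed from ubiquitin-rhodamine substrate followed over time; top concentration of the series differs between compounds; on the % scale 0 is the no-effect control and ±100 the full control effect; nearly all actives have a fitted effect of over 35% in size.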 Put shortly: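 Kinetic fluorescence assay: 1nM USP1/UAF1, 15 min compound preincubation, then 150nM Ub-Rho; 480/540 nm.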
Assay [18] can be described thus: HTS Assay for Allosteric Antagonists of the Human D2 Dopamine Receptor: Hit Validation in HTRF (AID 624455). Further: on the % scale 0 is the no-effect control and ±100 the full control effect. Put shortly:
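HTRF read-out; cells stably expressing D1 receptor; hits scored for inhibition of D1-mediated response. Primary screen: calcium flux, force-coupled inducible Hek293 Trex D2 line, antagonism vs EC80 dopamine.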

For assay [19], the target named is Arylsulfatase A (Homo sapiens) (UniProt P15289). The assay can be described thus: qHTS screen for enhancers of Arylsulfatase A (ASA1): LOPAC Validation Assay (AID 720538). Put shortly:
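First, ASA-I179S fibroblasts from an MLD patient adhered for 6 hrs. Next, compounds were added for 48h. Then pNCS substrate (0.5mM final) with lysis buffer reacted 14h at room temperature before NaOH stop and fluorescence measurement.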

In assay [20] the target is Parathyroid hormone/parathyroid hormone-related peptide receptor (Homo sapiens) (UniProt Q03431). Nature of the assay: qHTS for PTHR1 Agonists: Optimization Screen against the NCGC LOPAC library (AID 1347079).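 Further: GloSensor cAMP luminescence in HEK-293 GP2 cells expressing human PTHR1 with IBMX; 0% is about no effect.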 Put shortly:
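Signal increase flags agonism. GP2 cells, derived from HEK-293, express human PTHR1 and a GloSensor cAMP construct.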

Assay [21] can be described thus: qHTS for Inhibitors of the Functional Ribonucleoprotein Complex (vRNP) of Lassa (LASV) Arenavirus: Viability assay - alamar blue signal for LASV Primary Screen (AID 1347083; calls by dose curve; tested in HEK293 reporter line; further: on the % scale 0 is the no-effect control and ±100 the full control effect; nearly all actives have a fitted effect of over 80% in size).
Assay [22] is described as follows: qHTS for Inhibitors of the Functional Ribonucleoprotein Complex (vRNP) of Lymphocytic Choriomeningitis Arenaviruses (LCMV): Viability assay - alamar blue signal for LCMV Primary Screen (AID 1347085; calls by dose curve; tested in HEK293 reporter line; further: on the % scale 0 is the no-effect control and ±100 the full control effect; nearly all actives have a fitted effect of over 80% in size).
The target in assay [23] is Nucleoprotein (Lymphocytic choriomeningitis virus (strain Armstrong)) (UniProt P09992). The assay can be described thus: qHTS for Inhibitors of the Functional Ribonucleoprotein Complex (vRNP) of Lymphocytic Choriomeningitis Arenaviruses (LCMV): LCMV Primary Screen - GLuc reporter signal (AID 1347086; calls by dose curve; further: on the % scale 0 is the no-effect control and ±100 the full control effect; nearly all actives have a fitted effect of over 70% in size).
Nucleoprotein (Lymphocytic choriomeningitis virus (strain Armstrong)), sequence (P09992 whole entry, looked up): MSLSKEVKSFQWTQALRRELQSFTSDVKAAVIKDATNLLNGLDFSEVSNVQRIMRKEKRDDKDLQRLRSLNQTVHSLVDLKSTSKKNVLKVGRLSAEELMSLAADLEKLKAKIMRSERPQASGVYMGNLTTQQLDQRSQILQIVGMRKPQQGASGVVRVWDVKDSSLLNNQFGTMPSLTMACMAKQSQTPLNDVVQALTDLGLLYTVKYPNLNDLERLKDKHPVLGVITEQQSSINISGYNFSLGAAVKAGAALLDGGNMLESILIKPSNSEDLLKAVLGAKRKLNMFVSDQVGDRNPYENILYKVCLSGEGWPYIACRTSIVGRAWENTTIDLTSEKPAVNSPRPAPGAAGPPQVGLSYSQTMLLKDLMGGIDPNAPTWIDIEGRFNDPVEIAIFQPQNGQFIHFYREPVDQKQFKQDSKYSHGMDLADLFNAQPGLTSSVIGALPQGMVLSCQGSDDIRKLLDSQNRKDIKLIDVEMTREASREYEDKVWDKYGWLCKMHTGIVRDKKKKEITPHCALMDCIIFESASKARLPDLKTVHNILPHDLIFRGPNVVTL
Assay [24] can be described thus: P-glycoprotein substrates identified in KB-3-1 adenocarcinoma cell line, qHTS therapeutic library screen (AID 1346986).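 Further: potency means the concentration at half of the fitted maximal effect; potency is for cytotoxicity meaning loss of cell viability; nearly all actives have a fitted effect of over 60% in size.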 Put shortly:
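Dose-response cytotoxicity, KB-3-1 vs P-gp-high KB-8-5-11, no colchicine in assay medium. Read: CellTiter-Glo at 72 h.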

Assay [25] in a line: qHTS drug screen for cell cycle checkpoint inhibitors in PARPi-resistant BRCA-mutant ovarian cancer cell lines. (AID 1963452; calls by dose curve). Particulars: PEO1/OlaR viability, CellTiter-Glo luminescence, 96 h, stronger effect = lower value. Put shortly: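 PEO1, PEO4 and PEO1/OlaR ovarian cancer cells, 600 per well, exposed 96 h at 37C to a dilution series. Viability read by CellTiter-Glo luminescence, normalized to DMSO and empty wells; activity summarized as Z-AUC.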

Phospholipid hydroperoxide glutathione peroxidase GPX4 (Homo sapiens), sequence (P36969 whole entry, looked up): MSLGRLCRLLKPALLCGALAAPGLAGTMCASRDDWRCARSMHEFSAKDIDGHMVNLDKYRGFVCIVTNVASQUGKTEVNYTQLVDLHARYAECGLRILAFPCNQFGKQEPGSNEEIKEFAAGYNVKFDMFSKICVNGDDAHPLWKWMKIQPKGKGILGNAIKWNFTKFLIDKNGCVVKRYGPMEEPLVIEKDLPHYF
Ubiquitin carboxyl-terminal hydrolase 1 (Homo sapiens), sequence (O94782 whole entry, looked up): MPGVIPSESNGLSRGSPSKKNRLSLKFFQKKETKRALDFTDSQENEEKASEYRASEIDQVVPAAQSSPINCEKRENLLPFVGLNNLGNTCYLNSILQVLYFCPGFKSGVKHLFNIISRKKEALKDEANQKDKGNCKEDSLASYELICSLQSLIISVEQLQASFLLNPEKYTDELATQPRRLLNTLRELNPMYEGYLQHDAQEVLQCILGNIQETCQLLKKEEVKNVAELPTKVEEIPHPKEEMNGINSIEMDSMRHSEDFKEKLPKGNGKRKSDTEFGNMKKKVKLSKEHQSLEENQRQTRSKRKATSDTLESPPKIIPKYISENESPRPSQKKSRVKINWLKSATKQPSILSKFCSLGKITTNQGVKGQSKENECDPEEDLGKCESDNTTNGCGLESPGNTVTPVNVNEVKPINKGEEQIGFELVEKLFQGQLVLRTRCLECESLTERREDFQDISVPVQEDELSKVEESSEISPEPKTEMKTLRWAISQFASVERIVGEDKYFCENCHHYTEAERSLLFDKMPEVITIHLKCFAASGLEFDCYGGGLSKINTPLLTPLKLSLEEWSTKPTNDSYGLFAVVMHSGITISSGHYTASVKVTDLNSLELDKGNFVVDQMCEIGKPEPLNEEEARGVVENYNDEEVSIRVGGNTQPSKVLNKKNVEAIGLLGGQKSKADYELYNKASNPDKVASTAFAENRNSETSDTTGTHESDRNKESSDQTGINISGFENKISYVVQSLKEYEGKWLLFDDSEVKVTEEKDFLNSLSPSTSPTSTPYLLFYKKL
Arylsulfatase A (Homo sapiens), sequence (P15289 whole entry, looked up): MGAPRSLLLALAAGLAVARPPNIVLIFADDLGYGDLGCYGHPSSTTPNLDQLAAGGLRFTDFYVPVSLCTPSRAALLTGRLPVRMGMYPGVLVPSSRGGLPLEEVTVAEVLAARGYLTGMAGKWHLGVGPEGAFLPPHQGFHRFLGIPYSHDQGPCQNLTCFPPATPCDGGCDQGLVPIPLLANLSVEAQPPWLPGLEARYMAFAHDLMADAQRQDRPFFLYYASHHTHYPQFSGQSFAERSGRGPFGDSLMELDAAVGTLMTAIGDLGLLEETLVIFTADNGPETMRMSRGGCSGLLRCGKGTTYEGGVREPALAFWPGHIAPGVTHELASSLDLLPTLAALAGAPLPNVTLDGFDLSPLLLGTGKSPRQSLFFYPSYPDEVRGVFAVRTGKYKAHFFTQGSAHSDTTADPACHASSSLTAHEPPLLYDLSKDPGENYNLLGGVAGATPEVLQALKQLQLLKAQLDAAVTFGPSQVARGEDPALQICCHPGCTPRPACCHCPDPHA
M-phase phosphoprotein 8 (Homo sapiens), sequence (Q99549 whole entry, looked up): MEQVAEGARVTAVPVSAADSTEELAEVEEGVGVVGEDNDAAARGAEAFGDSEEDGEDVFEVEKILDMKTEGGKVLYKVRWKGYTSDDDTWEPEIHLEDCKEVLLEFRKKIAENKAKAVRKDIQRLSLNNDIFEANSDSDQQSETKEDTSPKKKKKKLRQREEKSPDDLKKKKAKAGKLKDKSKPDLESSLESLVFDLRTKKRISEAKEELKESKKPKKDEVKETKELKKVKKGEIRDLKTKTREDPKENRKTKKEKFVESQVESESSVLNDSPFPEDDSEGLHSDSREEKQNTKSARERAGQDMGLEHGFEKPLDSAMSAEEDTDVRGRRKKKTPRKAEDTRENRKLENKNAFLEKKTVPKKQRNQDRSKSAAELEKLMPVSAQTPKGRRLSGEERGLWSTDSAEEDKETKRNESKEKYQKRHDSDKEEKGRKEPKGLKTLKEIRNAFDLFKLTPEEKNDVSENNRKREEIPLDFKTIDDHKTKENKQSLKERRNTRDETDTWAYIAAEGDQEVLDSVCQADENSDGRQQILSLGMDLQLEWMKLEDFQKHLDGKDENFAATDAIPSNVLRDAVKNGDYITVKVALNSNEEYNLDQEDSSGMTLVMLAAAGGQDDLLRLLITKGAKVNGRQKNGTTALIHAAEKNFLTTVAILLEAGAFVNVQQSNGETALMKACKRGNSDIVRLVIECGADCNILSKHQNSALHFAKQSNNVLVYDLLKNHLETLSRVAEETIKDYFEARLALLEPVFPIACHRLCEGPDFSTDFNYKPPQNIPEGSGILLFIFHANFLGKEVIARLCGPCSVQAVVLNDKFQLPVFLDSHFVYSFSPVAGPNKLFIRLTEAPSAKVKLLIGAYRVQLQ
Parathyroid hormone/parathyroid hormone-related peptide receptor (Homo sapiens), sequence (Q03431 whole entry, looked up): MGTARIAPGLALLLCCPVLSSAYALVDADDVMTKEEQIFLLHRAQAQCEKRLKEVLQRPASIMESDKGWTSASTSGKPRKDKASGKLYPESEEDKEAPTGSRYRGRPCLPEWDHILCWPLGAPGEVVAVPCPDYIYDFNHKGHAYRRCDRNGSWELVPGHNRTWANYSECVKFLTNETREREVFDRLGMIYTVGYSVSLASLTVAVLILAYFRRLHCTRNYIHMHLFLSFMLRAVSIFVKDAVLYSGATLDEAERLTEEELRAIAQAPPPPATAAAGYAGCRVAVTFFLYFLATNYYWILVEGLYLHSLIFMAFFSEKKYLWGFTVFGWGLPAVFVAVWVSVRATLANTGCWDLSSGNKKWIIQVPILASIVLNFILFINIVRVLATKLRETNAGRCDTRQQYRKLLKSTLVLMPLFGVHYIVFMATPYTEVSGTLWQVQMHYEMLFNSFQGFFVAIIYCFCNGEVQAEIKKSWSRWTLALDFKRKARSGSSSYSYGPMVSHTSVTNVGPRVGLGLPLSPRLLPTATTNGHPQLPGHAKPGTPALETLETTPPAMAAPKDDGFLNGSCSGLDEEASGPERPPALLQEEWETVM

With `C[C@]12CC[C@H]3[C@@H](CCC4=CC(=O)CC[C@@]43C)[C@@H]1CC[C@@H]2OC(=O)CCc1ccccc1`, the max response in assay [1] is 3.81% (inactive). Also, the Potency in [2] is 10 µM (active). Moreover, the Potency entry in assay [3], in [5], in [7], in assay [9] and in [10] was “inactive” each time. Further, the call in assay [4] and in assay [6] was inactive. The activity change, negative = inhibition in assay [8] is -18.9%.
Consider `O=C1C=CC(O)(c2cc(=O)c3c(O)cc(O)cc3o2)C=C1`, for which, in assay [11], the Potency is 17.8 µM (active).
On to `C1CCc2nnnn2CC1`, for which the call in assay [12], in [13], in assay [18] and in [20] was inactive. For the same compound, the Potency result in [14], in assay [15], in [16], in assay [17], in [19] and in assay [11] was “inactive” throughout. Besides, the Potency result in [21], in assay [22] and in assay [23] was “inactive” each time.
`COc1cc2c(cc1F)C(c1ccccc1Cl)=Nc1c(n[nH]c1C)N2`: the values for the Potency in assay [24] and in assay [2] were 2.06 µM (active) and 1.3 µM (active), respectively. For the same compound, the Potency entry in [7], in assay [9] and in [10] was “inactive” in each case. Moreover, the Z-AUC in [25] was -0.71 (inactive); in assay [25] (measured here: PEO1 parental Z-AUC), -0.883; in assay [25] (measured here: PEO4 Z-AUC), -0.718.
